Here are results for 115 compounds from PubChem BioAssay AID493191 (Broad Institute, 2011).

Among all 1,300 compounds or so, about 330 (25%) were called active. The rule behind the calls is not given here. Not all results are given here. Entries with a potency or affinity are not part of this list.

The nature of the assay: MALME3 melanoma cell viability loss, dose response, orthogonal assay for MITF inhibitor project, CellTiter-Glo, cherry-picked (AID 493191). To be noted: CellTiter-Glo luminescence, 24 h; series mostly up to 35 µM.
For `O=C1CN(c2ccccc2)C(=S)N1C(=O)c1ccc(Br)cc1`, the result was inactive.

Regarding `COc1ccc(NC(=O)c2cc(F)cc(F)c2)cc1Cl`, the outcome was inactive.

In the case of `CN(C)c1ccc(NC(=O)Nc2ccc3c(c2)nnn3C)cc1`, the outcome was inactive.

For the compound `O=[N+]([O-])/C=C\c1ccc(N2CCOCC2)cc1`, the compound was called inactive.

With `COc1ccc(C(NC(C)=O)c2ccc3cccnc3c2O)c(OC)c1` (stereo not given), the compound was classed as inactive.

As for `CCOC(=O)c1ccc2nc(C)c(CCC(C)=O)c(Cl)c2c1`, the outcome was inactive.

`COc1ccc(C(=O)Nc2ccc(C)cn2)c(OC)c1`: the compound was called inactive.

For the compound `CC(C)N1C(=O)S/C(=C\c2ccc(-c3ccc(Cl)c(C(=O)O)c3)o2)C1=O`, the result was inactive.

`COC(=O)c1ccc(COc2ccc3c(c2)CCC3)o1`: the compound was classed as inactive.

For the compound `CN=c1scc(-c2ccccc2F)n1/N=C/c1ccc[nH]1`, the call was inactive.

As to `O=C(/C=C/c1ccc2c(c1)OCO2)N1CCCCC1`, the result was inactive.

`CCCC(=O)NC(c1ccc(OC)c(OC)c1)c1cc(Cl)c2cccnc2c1O` (stereo not given): the compound was called inactive.

Take `CCC(=O)NC(c1ccccc1OC)c1ccc2cccnc2c1O` (stereo not given): the compound was called inactive.

In the case of `COc1cnc(-c2ccccn2)nc1NC(C)C`, the call was inactive.

`CCNC(=O)CC1C(=O)N(c2ccc(F)cc2)C(=O)N1CCc1ccc(OC)cc1` (stereo not given): the compound was called inactive.

For `COc1ccc(C(=O)CCNc2ccc(F)cc2)cc1`, the compound was classed as inactive.

Consider `COc1ccc(C(=O)C(CN2CCOCC2)c2ccccc2)cc1` (stereo not given), for which the compound was called inactive.

On to `COc1ccc(C(=O)C(CN2CCCC2)c2ccccc2)cc1` (stereo not given), for which the outcome was inactive.

For the compound `c1ccc(-n2ncc3c(NCc4cccs4)ncnc32)cc1`, the result was inactive.

Take `CC(C)(C)c1ccc(C(=O)Nc2sc3c(c2C(=O)O)CCC3)cc1`: the outcome was inactive.

With `Cc1cc(C)c2c(N)c(C(=O)Nc3ncc(C)s3)sc2n1`, the result was inactive.

Regarding `O=C(CNC(=O)c1ccc(Br)cc1)c1ccccc1`, the compound was called inactive.

Regarding `O=C(CC(=O)c1ccccc1)Nc1ccccc1`, the call was inactive.

On to `C/C(=N/N=C(/C)c1cccs1)c1cccs1`, for which the outcome was inactive.

On to `CCC[n+]1c(C)sc2c3c(ccc21)CCCC3`, for which the compound was called inactive.

For `Cc1nc2cc(NC(=O)Nc3cccc([N+](=O)[O-])c3)ccc2n1C`, the outcome was inactive.

On to `Cn1cc([N+](=O)[O-])c(C(=O)Nc2cc(Oc3ccccc3)cc([N+](=O)[O-])c2)n1`, for which the call was inactive.

Turning to `Cc1cc(C)c2c(N)c(C(=O)N/N=C/c3cccnc3)sc2n1`, the compound was classed as inactive.

In the case of `O=C(O)C1CCN(C(=O)OCc2ccccc2)CC1`, the compound was classed as inactive.

For `Cc1ccc(NC(=O)/C=C/c2ccc([N+](=O)[O-])s2)c(C)c1`, the compound was classed as inactive.

Consider `O=C(/C=C/c1ccccc1)Nc1cccc(C(=O)O)c1`, for which the result was inactive.

As for `O=C(/C=C/c1ccc([N+](=O)[O-])s1)N1CCCC1`, the result was inactive.

Regarding `CC1CC(C)CN(C(=O)/C=C/c2ccc([N+](=O)[O-])s2)C1` (stereo not given), the result was inactive.

Consider `CC(C)N=c1c([N+](=O)[O-])nn(C)n1O`, for which the outcome was inactive.

As for `OCC1OC(n2cnc3c(NCc4ccco4)ncnc32)C(O)C1O` (stereo not given), the outcome was inactive.

As to `CC(Oc1ccc(F)cc1)C(=O)Nc1nc(-c2ccccn2)cs1` (stereo not given), the call was inactive.

Consider `CCC(=O)NCCc1nc2cc(NC(=O)c3cccc([N+](=O)[O-])c3)ccc2n1C`, for which the outcome was inactive.

Consider `O=C(N/N=C\c1cc(Cl)ccc1O)c1ccc(S(=O)(=O)N2CCCCC2)cc1`, for which the call was inactive.

On to `O=C(Cn1cnc2ccccc2c1=O)Nc1ccc2c(c1)OCCO2`, for which the call was inactive.

Take `O=C(Nc1ccc(F)c(Cl)c1)c1ccc2c(c1)OCO2`: the outcome was inactive.

With `COc1ccc(NS(=O)(=O)c2cc(NC(=O)CNC(=O)c3cccc(OC)c3)ccc2C)cc1`, the call was inactive.

For the compound `CCN1CCc2c(sc(NC(=O)c3ccc(S(=O)(=O)N4CCCCCC4)cc3)c2C(=O)NC)C1`, the compound was classed as inactive.

Turning to `Cc1cc(C)n(-c2ccc(C(=O)Nc3ccc(C)c(S(=O)(=O)N4CCOCC4)c3)cc2)n1`, the compound was classed as inactive.

Regarding `O=C(Nc1ccccc1F)C(=O)Nc1cccc2ccccc12`, the result was inactive.

As for `Cc1ccc2oc(C(Cl)(Cl)Cl)cc(=O)c2c1`, the outcome was inactive.

For the compound `O=C(CSc1nnnn1-c1ccc(O)cc1)Nc1cccc(S(=O)(=O)N2CCCC2)c1`, the result was inactive.

With `O=C(CCl)Nc1cccc(S(=O)(=O)NC2=NCCCCC2)c1`, the result was inactive.

`COc1ccc(C(=O)Nc2nc3ccc(OC)cc3s2)cc1`: the call was inactive.

With `CC1CCN(c2nc3ccc(C(=O)O)cc3s2)CC1`, the compound was called inactive.

As for `COc1cccc(N2CCN(C(=O)c3ccc(CS(=O)c4ccccc4Cl)o3)CC2)c1` (stereo not given), the compound was called inactive.

In the case of `O=C(c1ccc(F)cc1)N1CCC(c2ccccc2)C1` (stereo not given), the compound was called inactive.

For the compound `CC(C)c1nnc(NC(=O)CCC2CCCCC2)s1`, the outcome was inactive.

As to `COc1ccc2oc(=O)c(C(=O)Nc3ccccc3C)cc2c1`, the result was inactive.

Take `c1ccc(OCc2nn3c(-c4ccccn4)nnc3s2)cc1`: the compound was classed as inactive.

In the case of `Cc1ccc(-c2c[n+](Cc3ccc(Cl)cc3)c3n2CCC3)cc1`, the result was inactive.

With `COc1ccc(-c2c[n+](CC(=O)OC3CC(C)CCC3C(C)C)c3n2CCC3)cc1` (stereo not given), the outcome was inactive.

Turning to `COc1ccc(N/N=C/c2c(C(=O)O)ccc3ccccc23)cc1`, the call was inactive.

Take `Cc1ccc(COc2ccc(C)nc2[N+](=O)[O-])cc1`: the compound was classed as inactive.

Take `CCc1cc(C=NC2CCCCC2)c(O)s1`: the compound was called inactive.

As to `O=[N+]([O-])c1cc(Cl)cc(/C=N\Nc2ccccn2)c1O`, the compound was classed as inactive.

For the compound `COc1cc2c(c(OC)c1OC)-c1ccc(N(C)CC(OC)OC)c(=O)cc1[C@@H](NC(C)=O)CC2`, the outcome was inactive.

For `Cc1cc(N2CCOCC2)ccc1/C=C\[N+](=O)[O-]`, the outcome was inactive.

With `O=C(Nc1ccc(Cl)cc1)C1C2CCCCC21` (stereo not given), the compound was classed as inactive.

With `COc1ccc(C(=O)NC(=O)Nc2cc(C)ccn2)cc1`, the compound was classed as inactive.

As for `N/C(=N\OC(=O)c1ccccc1)c1ccccn1`, the call was inactive.

Take `COCc1cc(C)nc2sc(C(=O)Nc3cccc(OC)c3)c(N)c12`: the compound was called inactive.

Consider `Cc1cccc2sc(N(CCCN(C)C)C(=O)c3nc4ccccc4s3)nc12`, for which the compound was called inactive.

In the case of `CC(=O)OCCCNc1cc(Sc2ccc(Cl)cc2)c2nonc2c1[N+](=O)[O-]`, the result was inactive.

Turning to `CCC(=O)OCCNc1cc(Sc2nc3ccccc3[nH]2)c2nonc2c1[N+](=O)[O-]`, the compound was classed as inactive.

Turning to `O=[N+]([O-])c1c(NCCCO)cc(Sc2ccc(Cl)cc2)c2nonc12`, the compound was classed as inactive.

As for `O=C(Nc1ccccc1F)c1ccc2c(c1)OCO2`, the result was inactive.

As for `COc1cccc(-c2nnc3n2N=C(C(C)(C)C)CS3)c1`, the call was inactive.

For `Cc1ccc(C2=NN(C(=O)CCl)C(c3cccs3)C2)o1` (stereo not given), the result was inactive.

Regarding `C=C1C(=O)C=C[C@]2(C)C[C@@H]3OC(=O)[C@](C)(O)[C@H]3C[C@@H]12`, the outcome was inactive.

Regarding `CNc1oc(/C=C/c2cccc(OC)c2)nc1C#N`, the call was inactive.

For the compound `CCCN1C(=O)c2ccc(C(=O)Nc3cc(C)ccc3O)cc2C1=O`, the outcome was inactive.

Regarding `NNC(=O)c1cc2ccccc2cc1O`, the compound was classed as inactive.

For the compound `Cn1c(=O)c([N+](=O)[O-])c(-n2ccnc2)c2ccccc21`, the compound was called inactive.

Turning to `CCn1c(=O)c(C(=O)NCc2ccccc2Cl)c(O)c2ccccc21`, the compound was called inactive.

For the compound `CCOc1cc(NC(=O)CCl)c(OCC)cc1NC(=O)CCl`, the compound was called inactive.

With `COc1cc([N+](=O)[O-])cc(/C=N/NC(=O)c2ccc(NC(=O)c3ccc(C)cc3)cc2)c1O`, the compound was classed as inactive.

For the compound `O=C(O)c1cccc(NC(=S)N/N=C/c2ccccn2)c1`, the result was inactive.

As to `O=C(NC1CCCCC1)C(c1cccnc1)N(C(=O)CCl)c1ccc(F)cc1` (stereo not given), the call was inactive.

Take `COc1cc(CN2CCC(C(N)=O)CC2)ccc1OCc1ccccc1`: the result was inactive.

Consider `COc1cc2c(cc1OC)C(C)N(S(=O)(=O)c1cnc(Cl)c(Cl)c1)CC2` (stereo not given), for which the outcome was inactive.

Consider `Cc1cc(C)c(C#N)c(SCc2nnc(-c3ccccc3)o2)n1`, for which the compound was called inactive.

On to `O=C(NC1CCCCC1)c1cc2cc(Br)ccc2o1`, for which the result was inactive.

Regarding `COc1cc2c(c(OC)c1OC)-c1ccc(OC)c(=O)cc1C(NC(C)=O)CC2` (stereo not given), the outcome was inactive.

Turning to `O=C(C[n+]1cc(-c2ccc(F)cc2)n2c1CCC2)c1cccs1`, the outcome was inactive.

As for `Cc1nc(SCC(=O)Nc2ccc(CN3CCCC3)cc2)c2c(C)c(C)sc2n1`, the result was inactive.

Take `O=C(CCl)Nc1ccc(-c2ccccc2)cc1`: the result was inactive.

For the compound `O=C(CCl)Nc1ccc(Sc2ccc(NC(=O)CCl)cc2)cc1`, the result was inactive.

With `Cc1ccc2cc(NC(=O)Cc3ccccc3)ccc2n1`, the compound was classed as inactive.

Take `Cc1cccc(OCC(=O)Nc2cccc(O)c2)c1`: the result was inactive.

Take `COc1cccc(NC(=O)c2cc3ccccc3cc2OC)c1`: the outcome was inactive.

Consider `COc1ccc(-c2cc(-c3ccc(OC)c(OC)c3)n[nH]2)c(O)c1`, for which the call was inactive.

On to `CCCOC(=O)c1ccc(NC(=O)C2CCCO2)cc1` (stereo not given), for which the outcome was inactive.

`CC1=NC(=O)C(N=Nc2cccc(C(=O)O)c2)N1c1ccccc1` (stereo not given): the call was inactive.

On to `Cc1ccc(-c2c[n+](Cc3ccc(Cl)c(Cl)c3)c3n2CCC3)cc1`, for which the call was inactive.

As to `Cc1oc(=O)c(NC(=O)c2ccccc2)cc1C(=O)c1ccccc1`, the compound was called inactive.

Turning to `Cc1cc(C)c2c(N)c(C(=O)N/N=C/c3ccccc3)sc2n1`, the call was inactive.

Consider `Cc1cc(C)c2nc3nc(C)cc(C)c3c(N)c2c1`, for which the compound was called inactive.

For `Cn1nnnc1Sc1ncnc2scc(-c3ccsc3)c12`, the outcome was inactive.

As to `Cn1nnnc1Sc1ncnc2scc(-c3ccc(F)cc3)c12`, the result was inactive.

`O=C(O)c1ccc(N/N=C/c2ccc(OC(=O)c3cccc(Cl)c3)cc2)cc1`: the result was inactive.

`COc1ccccc1N1CCN(/N=C/c2cccc(Cl)c2)CC1`: the compound was called inactive.

As to `CC(Oc1ccccc1)C(=O)Nc1nc(-c2ccccn2)cs1` (stereo not given), the compound was called inactive.

On to `O=C(Nc1nc(-c2ccccn2)cs1)c1ccccc1-n1cnnn1`, for which the compound was classed as inactive.

`COc1ccc(C(=O)/C=C/Nc2ccccn2)cc1`: the compound was classed as inactive.

Consider `O=C(Nc1ccc2nn(-c3ccccc3)nc2c1)c1ccco1`, for which the call was inactive.

For the compound `Cc1nc2ccc(NC(=O)c3ccco3)cc2nc1C`, the compound was classed as inactive.

On to `Cc1cc(C(=O)Nc2cccc(C(=O)O)c2)oc1C`, for which the compound was called inactive.

With `Cc1cccc(NC(=O)c2ccc([N+](=O)[O-])o2)c1C`, the compound was classed as inactive.

Turning to `COc1ccc(C(=O)Nc2ccc3c(c2)OCCO3)cc1Br`, the call was inactive.

With `CC(C)[C@H](NC(=O)OC(C)(C)C)c1nnc(S(=O)(=O)Cc2c(F)cccc2Cl)o1`, the compound was called inactive.
